# Source: PubChem BioAssay (NCATS)
# Results filed as inconclusive are left out. Active and inactive are the calls of the source. Unless noted, the call rests on the fitted dose curve; in most records, active means well fitted curve in the direction sought with a large enough effect; inconclusive means small, poorly fitted or top-dose-only effect, or another doubt; inactive means no such curve, though single readings can be large; an effect the other way counts as inactive or inconclusive.
# Tests used:
# [1] = qHTS for Inhibitors of the Functional Ribonucleoprotein Complex (vRNP) of Lassa (LASV) Arenavirus: Viability assay - alamar blue signal for LASV Primary Screen (AID 1347083; calls by dose curve; tested in HEK293 reporter line; further: nearly all actives have a fitted effect of over 80% in size)
# [2] = qHTS for Inhibitors of the Functional Ribonucleoprotein Complex (vRNP) of Lymphocytic Choriomeningitis Arenaviruses (LCMV): Viability assay - alamar blue signal for LCMV Primary Screen (AID 1347085; calls by dose curve; tested in HEK293 reporter line; further: nearly all actives have a fitted effect of over 80% in size)
# [3] = target: Nucleoprotein (Lymphocytic choriomeningitis virus (strain Armstrong)) (UniProt P09992); experiment: qHTS for Inhibitors of the Functional Ribonucleoprotein Complex (vRNP) of Lymphocytic Choriomeningitis Arenaviruses (LCMV): LCMV Primary Screen - GLuc reporter signal (AID 1347086; calls by dose curve; further: nearly all actives have a fitted effect of over 70% in size)
# [4] = qHTS of pediatric cancer cell lines to identify multiple opportunities for drug repurposing: Primary screen for TC32 cells (AID 1347089); further: nearly all actives have a fitted effect of over 60% in size
# Procedure, shortened: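 In the primary qHTS, MIPE compounds were tested at 11 concentrations (0.78 nM to 46 µM) and NPC compounds at 8 (0.59 nM to 46 µM) on TC32 cells for 48 h. CellTiter-Glo luminescence gave viability.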
# [5] = qHTS of pediatric cancer cell lines to identify multiple opportunities for drug repurposing: Primary screen for SJ-GBM2 cells (AID 1347091)
# Procedure, shortened: (§1)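 Eight- or eleven-point concentration series, 48 h treatment at 37 degrees C in growth media; readout CellTiter-Glo luminescence. Potency and efficacy were taken from the concentration-response curves.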
# [6] = qHTS of pediatric cancer cell lines to identify multiple opportunities for drug repurposing: Primary screen for DAOY cells (AID 1347090); further: nearly all actives have a fitted effect of over 55% in size
# Procedure, shortened: as §1
# [7] = qHTS of pediatric cancer cell lines to identify multiple opportunities for drug repurposing: Primary screen for A673 cells (AID 1347092); further: nearly all actives have a fitted effect of over 45% in size
# Procedure, shortened: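 48 h compound exposure, A673, 500-1,000 cells/well, 37 degrees C/5% CO2. MIPE: 11-point, 0.78 nM-46 µM; NPC: 8-point, 0.59 nM-46 µM (final). Readout CellTiter-Glo luminescence after 15 min RT.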
# [8] = qHTS of pediatric cancer cell lines to identify multiple opportunities for drug repurposing: Primary screen for SK-N-MC cells (AID 1347093)
# Procedure, shortened: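 Metabolically active cells were quantified by ATP-dependent luminescence (CellTiter-Glo, 15 min at room temperature) following 48 h treatment. Cells had been plated at 500-1,000 per well and settled for 5 h beforehand.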
# [9] = qHTS of pediatric cancer cell lines to identify multiple opportunities for drug repurposing: Primary screen for NB-EBc1 cells (AID 1347095)
# Procedure, shortened: (§2)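 Luminescence from CellTiter-Glo served as readout of metabolically active cells after 48 h compound exposure. Titrations: MIPE 11-point, from 0.78 nM; NPC 8-point, from 0.59 nM (final). Concentration-response curves came straight from the primary screen.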
# [10] = qHTS of pediatric cancer cell lines to identify multiple opportunities for drug repurposing: Primary screen for BT-37 cells (AID 1347094)
# Procedure, shortened: as §2
# Potency means the concentration at half of the fitted maximal effect.
# Sequence of Nucleoprotein (Lymphocytic choriomeningitis virus (strain Armstrong)) (P09992 whole entry, looked up): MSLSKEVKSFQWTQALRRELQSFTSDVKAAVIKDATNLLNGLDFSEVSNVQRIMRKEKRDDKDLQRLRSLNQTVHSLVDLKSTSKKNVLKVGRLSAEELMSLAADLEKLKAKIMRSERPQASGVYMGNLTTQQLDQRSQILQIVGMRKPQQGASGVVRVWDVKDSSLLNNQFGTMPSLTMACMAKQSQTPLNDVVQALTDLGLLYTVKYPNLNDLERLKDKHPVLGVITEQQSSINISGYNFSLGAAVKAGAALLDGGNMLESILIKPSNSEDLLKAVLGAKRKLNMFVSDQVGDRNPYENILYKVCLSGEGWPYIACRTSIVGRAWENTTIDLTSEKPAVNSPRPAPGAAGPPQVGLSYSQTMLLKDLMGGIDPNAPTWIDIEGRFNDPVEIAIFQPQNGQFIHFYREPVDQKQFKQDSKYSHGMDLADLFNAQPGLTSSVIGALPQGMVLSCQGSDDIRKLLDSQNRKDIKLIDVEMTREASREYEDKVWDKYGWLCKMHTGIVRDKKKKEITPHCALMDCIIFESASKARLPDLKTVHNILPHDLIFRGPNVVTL
Compound,Potency [1],Potency [2],Potency [3],Potency [4],Potency [5],Potency [6],Potency [7],Potency [8],Potency [9],Potency [10]
O=C(N[C@@H](COc1ccc2[nH]c(=O)[nH]c2c1)c1ccccc1)c1cccn(Cc2ccc(F)c(F)c2)c1=O,inactive,inactive,inactive,inactive,20.9 µM (active),,,,,
CC(=O)O[C@@]12CO[C@H]1C[C@H](O)[C@@]1(C)C(=O)[C@H](O)C3=C(C)[C@@H](O)C[C@@](O)([C@@H](OC(=O)c4ccccc4)[C@@H]21)C3(C)C,13.7 µM (active),21.7 µM (active),,9.3 µM (active),1.48 µM (active),18.7 µM (active),1.48 µM (active),1.32 µM (active),2.09 µM (active),
CC(=Cc1csc(C)n1)[C@@H]1C[C@H]2O[C@]2(C)CCC[C@H](C)[C@@H](O)[C@@H](C)C(=O)C(C)(C)[C@@H](O)CC(=O)O1,inactive,inactive,inactive,0.0037 µM (active),0.0296 µM (active),,,0.001 µM (active),0.0166 µM (active),
CCCCCCCCc1ccc(O)cc1,inactive,inactive,inactive,,,inactive,,,,
CCN1CCN(C(=O)Cc2ccc(Nc3ncc(F)c(Nc4ccc(C(=O)Nc5ccccc5Cl)cc4)n3)cc2)CC1,4.32 µM (active),6.85 µM (active),,,2.35 µM (active),3.72 µM (active),2.96 µM (active),5.26 µM (active),5.26 µM (active),
COCC1(CO)C(=O)C2CCN1CC2 (stereo unspecified),inactive,12.2 µM (active),,20.8 µM (active),2.09 µM (active),23.5 µM (active),2.35 µM (active),1.18 µM (active),0.264 µM (active),1.22 µM (active)
C[C@@H]1CC[C@H]2[C@@H](C)C(=O)O[C@@H]3O[C@@]4(C)CC[C@H]1[C@]32OO4,inactive,inactive,inactive,inactive,inactive,,inactive,11.8 µM (active),,
CC(O)=C(C#N)C(=O)Nc1cc(Br)ccc1Br,inactive,inactive,inactive,inactive,,inactive,inactive,0.332 µM (active),,inactive
O=S(=O)(CC1CS1)c1ccc(Oc2ccccc2)cc1 (stereo unspecified),inactive,inactive,inactive,,26.4 µM (active),,9.35 µM (active),,23.5 µM (active),19.3 µM (active)
CC(C)[C@]12O[C@@H]1[C@@H]1O[C@]13[C@]1(O[C@H]1C[C@@H]1C4=C(CC[C@@]13C)C(=O)OC4)[C@H]2O,inactive,inactive,inactive,,0.001 µM (active),,0.001 µM (active),0.001 µM (active),0.001 µM (active),0.001 µM (active)
Clc1ccccc1C(c1ccccc1)(c1ccccc1)n1cccn1,inactive,inactive,inactive,inactive,,inactive,inactive,inactive,,
CO/C=C(/C(=O)OC)c1ccccc1Oc1cc(Oc2ccccc2C#N)ncn1,22.4 µM (active),,10 µM (active),,,9.69 µM (active),,,27.3 µM (active),
CC1=C(O)C(=O)C=C2C1=CC=C1[C@@]2(C)CC[C@@]2(C)[C@@H]3C[C@](C)(C(=O)O)CC[C@]3(C)CC[C@]12C,19.3 µM (active),,7.69 µM (active),7.39 µM (active),0.935 µM (active),0.935 µM (active),1.18 µM (active),,0.743 µM (active),4.85 µM (active)
O=C(Oc1ccc([N+](=O)[O-])cc1)N1CCN(Cc2cccc(Oc3ccccc3)c2)CC1,24.3 µM (active),,6.85 µM (active),inactive,inactive,,18.7 µM (active),18.7 µM (active),inactive,
CC(=O)Nc1sc2c(c1-c1nc3ccccc3s1)CNC2,0.0054 µM (active),,0.0027 µM (active),,,,,,,
COc1cc2c(cc1OC)[C@@H]1C(=O)c3ccc4c(c3O[C@@H]1CO2)C=CC(C)(C)O4,1.93 µM (active),,0.243 µM (active),,,,,,,
O=S(=O)(F)Cc1ccccc1,1.53 µM (active),,inactive,inactive,inactive,inactive,,,inactive,
COc1cc(Nc2ncc(F)c(Nc3ccc4c(n3)NC(=O)C(C)(C)O4)n2)cc(OC)c1OC,inactive,,inactive,,,,,,,
NC(=O)c1ccc(-c2nc(-c3ccc4c(c3)OCCO4)c(-c3ccccn3)[nH]2)cc1,21.7 µM (active),,inactive,,,,,,,
CN(C)c1ccc(Nc2nc(N)n(C(=O)c3c(F)cccc3F)n2)cc1,21.7 µM (active),,inactive,,,,,,,
COc1ccc(CC2NCCc3cc(OC)c(OC)cc32)cc1OC (stereo unspecified),inactive,,inactive,inactive,inactive,inactive,,,inactive,
N#CCNC(=O)c1ccc(-c2ccnc(Nc3ccc(N4CCOCC4)cc3)n2)cc1,21.7 µM (active),,inactive,,,,,,,
c1cc2ccc3cccc4ccc(c1)c2c34,inactive,,inactive,inactive,inactive,inactive,inactive,,inactive,inactive
CO[C@@H]1[C@H](N(C)C(=O)c2ccccc2)C[C@H]2O[C@]1(C)n1c3ccccc3c3c4c(c5c6ccccc6n2c5c31)C(=O)NC4,3.06 µM (active),,inactive,,,,,,,
COC(=O)[C@]12CCC(C)(C)C[C@@H]1[C@@H]1C(=O)C=C3[C@@]4(C)C=C(C#N)C(=O)C(C)(C)[C@@H]4CC[C@@]3(C)[C@]1(C)CC2,3.43 µM (active),,2.17 µM (active),,,,,,,
O=c1cccc2n1CC1CNC[C@H]2C1,27.3 µM (active),,inactive,inactive,5.9 µM (active),18.7 µM (active),4.69 µM (active),4.69 µM (active),,
CN1[C@H]2CC(O)C[C@H]1[C@H]1O[C@H]12 (stereo partly specified),27.3 µM (active),,,inactive,9.35 µM (active),,18.7 µM (active),9.35 µM (active),,
COc1ccccc1[C@H](c1cccc2ccccc12)[C@@](C)(C#N)C(=O)N1CCC(c2cccc(C(F)(F)F)c2)CC1,21.7 µM (active),,inactive,,,,,,,
